HTR5A ag ctr: HTR5A agonists in luminescence cell assay, primary screen, counter-screen for OPRM1-OPRD1 heterodimer agonist project, full-deck HTS | 5-hydroxytryptamine receptor 5A (Homo sapiens), P47898 | cell-based | activation, % at 9.3 µM | 340,000 tested, 0.61% active | AID 504692, 2011; in the data active = activation mostly above about 9.5%, no sharp cut-off; inactive = mostly below about 7.6%;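 also: 0% = cells with vehicle only and 100% = reference agonist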
OPRM1-OPRD1 ag: agonists of OPRM1-OPRD1 heterodimerization, primary screen, cell-based, luminescence; 340,000 tested, 0.3% active; cells; Mu-type opioid receptor (Homo sapiens) + Delta-type opioid receptor (Homo sapiens), …; activation, % at 9.3 µM; in the data active = activation above about 18%;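 also: 0% = vehicle-treated cells and 100% = reference agonist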
Target sequence (P35372 whole entry, looked up): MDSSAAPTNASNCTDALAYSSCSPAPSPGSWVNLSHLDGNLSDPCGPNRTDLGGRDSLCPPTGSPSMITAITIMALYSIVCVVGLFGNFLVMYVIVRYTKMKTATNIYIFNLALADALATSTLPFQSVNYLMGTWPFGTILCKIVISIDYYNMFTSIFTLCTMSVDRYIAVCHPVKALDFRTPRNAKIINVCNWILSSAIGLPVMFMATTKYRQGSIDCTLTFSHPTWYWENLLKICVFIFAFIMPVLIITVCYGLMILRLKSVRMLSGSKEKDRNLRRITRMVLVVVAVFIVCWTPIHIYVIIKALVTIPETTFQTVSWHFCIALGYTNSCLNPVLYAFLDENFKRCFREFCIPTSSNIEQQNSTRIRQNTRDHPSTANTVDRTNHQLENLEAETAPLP
Target sequence (P41143 whole entry, looked up): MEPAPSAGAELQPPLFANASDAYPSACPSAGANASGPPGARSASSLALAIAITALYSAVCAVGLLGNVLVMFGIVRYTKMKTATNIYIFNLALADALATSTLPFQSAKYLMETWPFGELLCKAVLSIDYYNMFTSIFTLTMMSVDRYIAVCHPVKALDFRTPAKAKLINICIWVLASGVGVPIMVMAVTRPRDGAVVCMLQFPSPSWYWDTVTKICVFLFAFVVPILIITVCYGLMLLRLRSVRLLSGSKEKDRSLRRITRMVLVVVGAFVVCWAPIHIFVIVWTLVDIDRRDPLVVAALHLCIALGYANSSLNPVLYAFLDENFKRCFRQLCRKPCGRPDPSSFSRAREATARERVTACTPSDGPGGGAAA
MOR-DOR inv ag: inverse agonists of MOR-DOR heterodimerization, primary screen, cell-based, luminescence | cell-based MOR-DOR heterodimer luminescence, inverse agonism | Mu-type opioid receptor (Homo sapiens) + Delta-type opioid receptor (Homo sapiens), … | inhibition, % at 9.3 µM | AID 504357, 2011 | 340,000 tested, 0.21% active; in the data active = inhibition above about 22%, passing the limit was not always enough;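 also: 0% = cells with DMSO and 100% = wells without cells with DMSO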
HTR5A inv ctr: HTR5A inverse agonists in luminescence cell assay, primary screen, counter-screen for OPRM1-OPRD1 heterodimer inverse agonist project, full-deck HTS; inhibition, % at 9.3 µM; 5-hydroxytryptamine receptor 5A (Homo sapiens), P47898; AID 504634, 2011; 340,000 tested, 0.083% active; HTR5A cell line, inverse agonism; in the data active = inhibition mostly above about 23%, no sharp cut-off; inactive = mostly below about 18%;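 also: 0% = cells with DMSO and 100% = no-cell wells with DMSO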
MOR-DOR inv conf: inverse agonists of MOR-DOR heterodimerization, confirmation, cell-based, luminescence | cells expressing OPRM1/OPRD1 heterodimer | 580 tested, 20% active | shares compounds with MOR-DOR inv ag | inhibition, % at 9.3 µM; in the data active = inhibition above about 32%;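 also: 0% = cells with DMSO and 100% = wells lacking cells with DMSO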
HTR5A inv ctr2: HTR5A inverse agonists, counter-screen for OPRM1-OPRD1 inverse agonist project, cell-based, luminescence. shares compounds with MOR-DOR inv ag. HTR5A-expressing cells, inverse agonism. inhibition, % at 9.3 µM. 580 tested, under 10 active; call rule not given here;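 also: 0% = cells with DMSO and 100% = no-cell wells with DMSO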
* hit, by the source's call; i = inactive; . = no result given. Sampled rows, rich in hits. Any-hit rate of the full collection: about 1.1%.

SMILES | HTR5A ag ctr | OPRM1-OPRD1 ag | MOR-DOR inv ag | HTR5A inv ctr | MOR-DOR inv conf | HTR5A inv ctr2
O=C(CSc1nccc(-c2cccs2)n1)Nc1ccc(Cl)cc1 | 0.6 | -2.8 | 13.6 | -38.2 | . | .
CCC(=O)OCCNc1cc(Sc2nc3ccccc3[nH]2)c2nonc2c1[N+](=O)[O-] | -9.7 | -8.3 | 43.0* | -8.9 | -10.1 | -8.5
CCOC(=O)CN(C(=O)COc1ccc2c(C)cc(=O)oc2c1)c1ccc(OCC)cc1 | -6.8 | -1.1 | 7.5 | 16.8 | . | .
CC(=O)c1ccc(NC(=O)CCC(=O)OCC(=O)c2cccc([N+](=O)[O-])c2)cc1 | -5.5 | -7.4 | 60.9* | 10.2 | 50.6* | 14.4
O=C(CN=C1NS(=O)(=O)c2ccccc21)OCC(=O)c1cc(F)ccc1F | -2.7 | -5.9 | 29.8* | 11.0 | 7.4 | 45.7*
CCS(=O)(=O)N1CCC(C(=O)OCC(=O)c2ccc(Br)cc2)CC1 | -2.7 | -7.0 | 35.2* | 6.0 | 1.4 | -2.1
CCC(=O)Oc1ccc(NC(=O)CSCc2ccccc2)cc1 | 6.3 | -1.9 | 12.0 | -31.4 | . | .
c1ccc(CCNC2=NCCS2)cc1 | 2.6 | 0.9 | -6.2 | -14.9 | . | .
C[n+]1c2n(c3ccccc31)N=C(c1cc(C(C)(C)C)c(O)c(C(C)(C)C)c1)CS2 | -0.9 | -6.2 | 31.8* | 19.1 | 50.6* | 16.5
CCOc1cc(N2CCOCC2)c(OCC)cc1NC(=O)CSc1nnc(N)s1 | 3.7 | 4.0 | -20.4 | -14.5 | . | .
CCC(Cc1ccccc1)OC(=O)c1ccccc1C(=O)O (stereo unspecified) | -0.6 | -2.3 | 12.1 | 2.0 | . | .
COc1cc(CNCCc2c[nH]c3ccccc23)ccc1OCc1ccccc1F | -2.9 | -1.0 | 6.0 | 2.1 | . | .
COc1ccccc1NCC(=O)c1ccc(C)c(C)c1 | -3.5 | -6.0 | 30.6* | -16.7 | -12.7 | -7.4
Cc1ccc(OC[C@H](O)[C@H](C)NC(C)C)c2c1CCC2 | 3.9 | 3.4 | -18.5 | -14.1 | . | .
COC(=O)CCC(C)N1CCC(Oc2ccc(C(=O)N3CCCC3)cc2)CC1 (stereo unspecified) | -1.9 | -2.7 | 14.2 | -15.1 | . | .
COc1ccc(C(=O)CNc2ccccc2CO)cc1 | -0.4 | -2.9 | 15.9 | 1.1 | . | .
COC(=O)c1[nH]c(=O)c2ccccc2c1OCc1ccccc1 | 1.4 | -2.0 | 11.8 | -7.5 | . | .
O=C(C[N+]1(CC#Cc2ccccc2)CCOCC1)c1ccc(Cl)cc1 | -1.8 | -6.1 | 33.5* | 5.1 | i | -13.8
Cc1ccc(S(=O)(=O)N2CCOCC2)cc1NC(=O)CSc1nnc(C2CC2)n1C1CC1 | 3.0 | -4.8 | 18.0 | 10.8 | . | .
CN(C)CCCN(C(=O)c1ccc(S(=O)(=O)N(C)C)cc1)c1nc2cc3c(cc2s1)OCO3 | 1.8 | -3.4 | 17.5 | -4.6 | . | .
O=C1Nc2ccccc2/C1=N\N1CCOCC1 | -1.3 | -3.5 | 17.9 | 0.5 | . | .
CCN(CC)CC(=O)c1ccc(-c2ccccc2)cc1 | -2.9 | -10.2 | 54.2* | 9.5 | -57.6 | 5.0
CCCc1c(C(=O)NNc2ccc(C)cc2)cnn1-c1ccccc1 | 2.1 | -7.8 | 39.3* | -0.9 | -3.2 | -15.7
CCC(OC(=O)CN1C(=O)C(=O)c2ccccc21)C(=O)Nc1ccccc1OC (stereo unspecified) | -7.9 | -6.1 | 49.5* | 23.4* | 3.2 | -7.1
O=C(CN1C(=O)C2C3C=CC(C3)C2C1=O)OCC(=O)c1ccc(Cl)c([N+](=O)[O-])c1 (stereo unspecified) | -8.4 | -14.1 | 77.9* | 21.2 | 83.8* | 19.0
CC1(C)C(c2ccccc2)=NC(c2ccc(F)cc2)N1O (stereo unspecified) | 3.6 | -5.1 | 29.4* | -5.1 | -13.1 | -57.1
Cn1c(=O)[nH]c(=O)c2c1nc(N1CCNCC1)n2Cc1cccc2ccccc12 | -7.5 | -6.8 | 38.2* | 14.7 | -57.0 | -23.6
CCOc1cc(C(=O)N/N=C/c2ccoc2)cc(OCC)c1OCC | 4.3 | -3.0 | 9.7 | -12.6 | . | .
O=C1N(Cc2ccccc2)CC2(Br)COCOC12O (stereo unspecified) | -4.9 | -8.7 | 44.9* | 19.0 | -20.8 | -1.3

Screening data (PubChem BioAssay)
